Laboratory results as given in ChEMBL document CHEMBL4513216, “Probing the Open Global Health Chemical Diversity Library for Multistage-Active Starting Points for Next-Generation Antimalarials” (ACS Infect Dis, 2020).
The campaign covered roughly 69,000 compounds. About 8,600 (12%) showed an effect of 50% or more. Only a selection was taken, and strong results are over-represented in it overall.

What follows are molecules tested on Plasmodium berghei (assay: Screen against P. berghei liver stage (PbLuc), transformed with Luciferase, at 10uM). Conditions: tested at 10 uM.
Assay type: functional, HepG2

Row | Structure (SMILES) | INHIBITION [%]
1 | Cc1cc(C[C@@H]2COC[C@H]2NCc2ccc(C(C)C)cc2)on1 | 28
2 | Cc1cnn(CC2CCCN2Cc2noc(CC(C)C)n2)c1 (stereo not drawn) | 17.4
3 | CCN(CC)CCCNC(=O)c1nn(CC)cc1Cl | 35.8
4 | Cc1ccc(N2CCO[C@H]3CN(Cc4cccnc4)C[C@H]32)nn1 | -12
5 | O=C(NCC1CCCO1)c1cc(-c2ccncc2)c2cnccc2n1 (stereo not drawn) | -3.02
6 | CCc1nc(N)sc1C(=O)N1CCCC(COc2cccc(C)c2)C1 (stereo not drawn) | -24.8
7 | O=c1c(Cc2ccccc2)c(O)ccn1Cc1ccco1 | 34
8 | Cc1ccc(S(C)(=O)=O)cc1NCC(=O)NCCC1=CCCCC1 | -50.7
9 | CCC(O)Cn1cc(C2=CCN(Cc3ccc(OC)cc3)CC2)cn1 (stereo not drawn) | -8.97
10 | COc1cc(CCC(=O)NC(C)(C)C)ccc1OCC(F)(F)F | -17.4
11 | CN(C)c1ccc(CNC(=O)Nc2ccc(S(=O)(=O)C(F)F)cc2)cc1 | -3.99
12 | CNc1nccc(C2CCCCN2Cc2cnn3cccnc23)n1 (stereo not drawn) | -7.66
13 | Cc1ccc(C(=O)NC2CCN(C(=O)NCc3ccccn3)CC2)o1 | -4.16
14 | CC(C)COc1cccc(-c2nc3c([nH]2)CCNC3)c1 | 41.5
15 | N#Cc1ccccc1OCCN1CCCCC1C(=O)N1CCOCC1 (stereo not drawn) | 47.1
16 | CCn1cnnc1C1CCN(C(=O)COc2ccccc2)CC1 | 53
17 | CC(=O)N1CCCc2sc(C(=O)Nc3ccc(C)nc3)nc21 | 34.6
18 | Cc1cnn(CC2CN(c3cnc4ccccc4n3)CCO2)c1 (stereo not drawn) | 16.2
19 | CS(=O)(=O)N1C[C@@H]2CCN(C(=O)c3ccco3)[C@@H]2C1 | 24.9
20 | Cn1cc(-c2cc(C(F)(F)F)n(CCCN)n2)cn1 | 21.9
21 | COc1cc2nc(C)n(CC(=O)NCCO)c(=O)c2cc1OC | 4.82
22 | Cc1cc(C(=O)N2CCC3(CC2)COCCN(c2cccnc2)C3)[nH]n1 | 24.6

Row | Structure (SMILES) | INHIBITION [%]
23 | CNc1ccnc(N(C)Cc2cc(-c3cccs3)n[nH]2)n1 | 88.4
24 | CN(Cc1cnn(-c2ccccc2)n1)CC1CCCN1c1cccnn1 (stereo not drawn) | 58.3
25 | Cc1c(NCc2ccccc2C#N)cccc1S(=O)(=O)NC1CC1 | 64.9
26 | CN(C)c1nccc(N2CCO[C@H]3CN(CC4CCOCC4)C[C@H]32)n1 | 36.8
27 | Cc1c(CS(C)(=O)=O)cccc1NCC1CCCCC1 | -0.514
28 | COc1cccc(CC2CN(C3CCC3)CCO2)c1 (stereo not drawn) | 25.8
29 | CCc1ncc(C(=O)N2CCC(Nc3ccc(C)nn3)CC2)s1 | -58.7
30 | CS(=O)(=O)N1C[C@H](C(=O)Nc2cccnc2)[C@@H]2CCO[C@@H]2C1 | -7.7
31 | Cc1oc(-c2ccccc2)nc1CN1CCC(c2ccnn2C)CC1 | 69.7
32 | Cc1noc(C)c1CN1CCO[C@H]2CN(Cc3cccc(F)c3)C[C@H]21 | 62.9
33 | Cc1cnn(CC2CN(CC(=O)N(C)Cc3cccs3)CCO2)c1 (stereo not drawn) | 35.3
34 | CC(C)OCCN1CCN(C(C)c2nc(C3CC3)no2)CC1 (stereo not drawn) | 33.6
35 | Cc1ccc(C(=O)N2CCc3c(COCC4CC4)cncc3C2)o1 | 88.2
36 | COc1ccc(CC(=O)N2CCN(c3nccn3C)CC2)cc1 | 40
37 | Cc1nnc(-c2cccc(C#N)c2)n1C1CCCN(C(C)C)C1=O (stereo not drawn) | -18.9
38 | CCOc1ccc(C(=O)N2CCCS2(=O)=O)cc1OC | 11.2
39 | Cc1ccoc1C(=O)N1C[C@H]2CCC[C@@]2(COCc2ccncc2)C1 | 41.8
40 | Cc1ccoc1C(=O)N1C[C@H](OCC2CC2)[C@H]2OCCC[C@H]21 | -31
41 | CN(Cc1noc(C2CC2)n1)C1CCN(Cc2ncc[nH]2)C1 (stereo not drawn) | 3.1
42 | CC(=O)N1CCCN(C(=O)NCCOc2ccc3c(c2)OCO3)CC1 | -31.8
43 | Cc1cnn(CC(C)NCc2ccc(OCC(N)=O)cc2)c1 (stereo not drawn) | 58.5
44 | CCn1c(C)nnc1SCCNc1nc(C)nc2c1cnn2C | 26.7

Row | Structure (SMILES) | INHIBITION [%]
45 | O=C(NCCc1nnc2n1CCC2)NCC1(c2ccc(F)cc2)CC1 | 9.63
46 | Cc1cccc(CN2C[C@@H]3C[C@H](C(=O)NCc4cccnc4)[C@H](C2)O3)c1 | 21.6
47 | Cc1cc(F)ccc1S(=O)(=O)NCc1[nH]ncc1Br | -3.14
48 | CC(=O)Nc1nc(C(=O)NC(C)c2ccc(F)c(F)c2)cs1 (stereo not drawn) | -31.8
49 | CCn1nc(C(C)C)cc1C(=O)NCC1CCCN(c2ccccn2)C1 (stereo not drawn) | 45
50 | Cn1nccc1C1CCN(Cc2csc(-c3ncccn3)n2)CC1 | 11.1
51 | C[C@]12CCCCN(C(=O)c3ccccn3)[C@H]1CCCC(=O)N2 | 11.1
52 | CC(=O)N1CCC(c2cc(C(F)(F)F)n3ccnc3n2)CC1 | -22.6
53 | CCc1ccc(NC(=O)CCN2CC(n3nc(C)cc3C)C2)cc1 | 52.6
54 | Cc1nnc(SCCC(=O)N(C)Cc2ccc(F)cc2Cl)[nH]1 | 51.1
55 | Cc1cnn(CC2CCCN2C(=O)CCc2ccncc2)c1 (stereo not drawn) | -14
56 | c1cncc(NCCNC2CCSC2)c1 (stereo not drawn) | 29.7
57 | CN(c1ccc(CNc2ccc(Cl)cn2)cc1)S(C)(=O)=O | -95.7
58 | CN(Cc1ccccc1)c1ncccc1CNC1CCSCC1 | 51.8
59 | COCC(c1cccc(C(F)(F)F)c1)N(C)C(=O)c1ccoc1 (stereo not drawn) | 40.49
60 | COc1cccc2c1OCC(NCCCOc1cccnc1)C2 (stereo not drawn) | 14
61 | CC(CO)(CO)NC(=O)C1CCC(=O)N(Cc2ccc(Cl)cc2)C1 (stereo not drawn) | 35.7
62 | Cc1occc1C(=O)NC1CCN(C(=O)Nc2cccnc2)CC1 | 46.3
63 | CCOc1ccccc1C(=O)N(C)C(C)c1ccc(S(C)(=O)=O)cc1 (stereo not drawn) | -162
64 | Cc1c(C2CCCN(C(=O)C3CC3)C2)n2c(nc1=O)CCC2 (stereo not drawn) | 28.4
65 | COC(=O)c1ccc(N2CCN(C(=O)c3ccco3)C(C)C2)cc1 (stereo not drawn) | -34
66 | COc1ccc(S(=O)(=O)N2CCOC(Cn3ccnc3)C2)cc1 (stereo not drawn) | 8.12

Row | Structure (SMILES) | INHIBITION [%]
67 | Cc1n[nH]c(SCC(=O)N[C@@H](C)C(N)=O)n1 | 4.41
68 | COC(C)C(=O)NS(=O)(=O)c1ccc(F)c(C(F)(F)F)c1 (stereo not drawn) | 19.5
69 | CCOC(C)c1nccn1Cc1cc(C)on1 (stereo not drawn) | 26.4
70 | CC(=O)Nc1nc2c(s1)CN(CC(=O)Nc1ccc(C)c(Cl)c1)CC2 | 24.2
71 | CCn1ccc(C(=O)N2CCCN(Cc3ccccc3F)CC2)cc1=O | 73.4
72 | CSc1ccccc1C(=O)N1C[C@@H]2CC[C@H]1CN(C(=O)C1CCC1)C2 | 9.41
73 | O=C(NC1CC1)N1CCn2c(Cn3cccn3)cnc2C1 | 24.1
74 | CN(C)c1nccc(C2CCCN(C(=O)CO)C2)n1 (stereo not drawn) | 23.2
75 | COC(=O)c1cc(OC)ccc1NCC(=O)NCC(=O)N1CCCC1 | 2.03
76 | CN(C)C(c1ccccn1)C1CCC(CNC(=O)C2CC2)CC1 (stereo not drawn) | -103
77 | CCN(CC)C(=O)c1nnsc1-c1ccc(C)cc1 | 54.8
78 | CCC(=O)NCC(=O)NCC1(c2c(F)cccc2F)CCCC1 | -3.59
79 | O=C(NC1CCCC1)c1cc(Cn2cnc3ccccc32)on1 | 5.8
80 | O=S1(=O)C[C@@H]2[C@H](C1)N(Cc1cc(F)cc(F)c1)CCN2CCO | 33.7
81 | Cc1cccc(CN2C(=O)CC[C@@H]3[C@H]2CCN3Cc2ccc(C)s2)n1 | 33.5
82 | Cc1ccc(N2CCCN(C(=O)CCCn3ccnc3C)CC2)nn1 | 7.18
83 | CNC(=O)CCc1cc(C2CCCN2C(=O)CO)nc(C)n1 (stereo not drawn) | 29.4
84 | CC1Cc2ccccc2N1Cc1occc1C(=O)NCC(=O)N(C)C (stereo not drawn) | 53.9
85 | Cc1noc(CN(Cc2cccs2)C2CC2)n1 | 47.3
86 | O=C(c1cncs1)N1CCOCC(Cc2ccccn2)C1 (stereo not drawn) | 13.94
87 | Cc1noc(C)c1CN1CC[C@H]2OCC[C@@]2(C(=O)NC2CCCC2)C1 | 17.1
88 | CN(C)CC(C)(C)Cn1cnc(-c2ccccc2)c1-c1ccncc1 | -18.1

Row | Structure (SMILES) | INHIBITION [%]
89 | Cc1ccc(OC2CCN(CCn3cncn3)CC2)cc1 | 86.8
90 | O=C(c1ccco1)N1Cc2cnn(CC3CC3)c2C(COCC2CC2)C1 (stereo not drawn) | 50.4
91 | COc1cccc(CNC(Cc2cccs2)c2nc(C)c(C)s2)c1OC (stereo not drawn) | 42.4
92 | c1cnnc(N2CCCC2CNc2ncnc3c2CCC3)c1 (stereo not drawn) | -24.2
93 | CCCN1CCCC2(CCN(Cc3cncn3C3CCCC3)C2)C1=O (stereo not drawn) | 21.2
94 | CSc1ccc(CN(CCO)C(=O)CCOc2ccccc2)cc1 | 15.7
95 | CCS(=O)(=O)N1CCC(C(=O)NC(Cc2ccsc2)c2nccs2)CC1 (stereo not drawn) | 59
96 | CC(=O)N1[C@H](Cn2cncn2)C[C@@H]2CN(CC3CC3)CC[C@@H]21 | -1.83
97 | O=C1NCC(C(=O)Nc2ccc(=O)n(Cc3ccccc3Cl)c2)N1 (stereo not drawn) | 26.8
98 | CN1CCN(C(=O)c2nc3c(o2)CN(C(=O)c2cccnc2)C3)CC1 | 50.1
99 | Cc1c[nH]c(C2COCCN2S(=O)(=O)c2cn[nH]c2)n1 (stereo not drawn) | -8.12
100 | CC1CN(C)CCN1C(=O)Nc1nc(-c2ccc[nH]2)cs1 (stereo not drawn) | 6.33
101 | CC(=O)Nc1ccc(CNc2cccc(CS(C)(=O)=O)c2)cc1 | 34.6
102 | Cc1ccc([C@H]2CN(C(=O)CC3CCC3)C[C@@H]2N)o1 | -92.8
103 | Cn1ccnc1CN1CCC(CCCc2ccccn2)(C(N)=O)CC1 | -20.6
104 | Cc1nc(CNc2ccccc2CCC(F)(F)F)cs1 | -13.6
105 | CC(C)(C)S(=O)(=O)CCNC1CSCCc2ccccc21 (stereo not drawn) | -56.6
106 | COc1cccc(CNC(=O)c2nc3c(o2)CN(C(=O)N(C)C)C3)c1 | 48.2
107 | Cc1cnn(CC2CCCN2Cc2noc(C3CC3)n2)c1 (stereo not drawn) | 37.9
108 | O=C1OCCN1CC(=O)N1C[C@@H]2CC[C@H]1CN(C(=O)c1cccnc1)C2 | 29.6
